Among all 2,300 compounds or so, about 550 (24%) were called active. How the calls were made is not given here. These entries were drawn from the full list. Measured potencies and affinities stand elsewhere.

The nature of this assay: Vero E6 cell cytotoxicity, dose response, cytotoxicity control for non-replicating M. tuberculosis project, secondary assay (AID 492998). The note with it: series mostly up to 20 µM.
On to `c1ccc(OCc2nnc3sc(-c4cccs4)nn23)cc1`, for which the compound was called inactive. As for `CCOC(=O)c1cc([N+](=O)[O-])c([N+](=O)[O-])cc1NC(C)=O`, the compound was called inactive.

For the compound `COc1cc2c(cc1OC)CN(C(=O)c1ccc([N+](=O)[O-])o1)CC2`, the compound was classed as inactive. Under `O=C(c1ccc([N+](=O)[O-])o1)N1CCN(c2nc3ccc(F)cc3s2)CC1` stands “inactive”.

Turning to `CC1(CCc2ccc3c(c2)OCO3)NC(=O)c2ccccc2N1` (stereo not given), the compound was classed as inactive.

Turning to `COc1ccccc1-c1nnc(-c2ccc(C)cc2)o1`, the result was inactive. As to `COc1ccccc1-c1cc(SC)c(C#N)c(=O)o1`, the call was inactive. Consider `CCc1ccc(NC(=O)CCc2ccc(C)o2)cc1`, for which the call was inactive. Under `O=S(=O)(NCc1cccnc1)c1ccc(Cl)c(Cl)c1Cl` stands “inactive”; under `Cc1ccccc1OCCNc1cc(N2CC(C)NC(C)C2)ccc1[N+](=O)[O-]` (stereo not given), “inactive”; under `CC1CCCN(CCCOc2ccc([N+](=O)[O-])cc2)C1` (stereo not given), “inactive”. On to `S=c1[nH]c2ccccc2o1`, for which the result was inactive. Under `CCOc1ccc(OC(=O)c2ccc3c(=O)n4c(nc3c2)CCC4)cc1` stands “inactive”; under `O=Cc1c(NCc2ccco2)nc2ccccn2c1=O`, “inactive”; under `CC(C)Oc1ccc(CNC(=O)Oc2ccccc2)cc1`, “inactive”. Then `CCCOc1ccc(N2CC(C(=O)Nc3ccccc3F)CC2=O)cc1` (stereo not given), with “inactive”; and `CCOC(=O)Cn1c2ccc(F)cc2c2nc(C)sc21`, with “inactive”.

`Cc1cccc(NC(=O)c2cc3ccccc3o2)c1`: the call was inactive. As to `CC(C)(C)NC(=O)C(=O)NNC(=O)c1ccc(C(C)(C)C)cc1`, the call was inactive. On to `CCOC(=O)c1nc2sc3c(c2c(=O)[nH]1)CCC(C)C3` (stereo not given), for which the outcome was inactive. Take `COc1ccc(OCC(=O)Nc2ccc(N3CCN(C(=O)c4ccco4)CC3)cc2)cc1`: the compound was called inactive.

Regarding `O=C(CCN1C(=O)S/C(=C\c2ccc(F)cc2)C1=O)Nc1ccc(C(=O)O)c(O)c1`, the outcome was inactive. Regarding `CC(=O)c1cccc(NC(=O)C2COc3ccccc3O2)c1` (stereo not given), the compound was classed as inactive.

For the compound `Cc1ccc(CNCc2cc(Cl)ccc2O)cc1`, the compound was called inactive. Under `O=C(CCCOc1ccccc1)OCn1nnc2ccccc2c1=O` stands “inactive”; under `O=C(NCc1ccccc1)c1cc2ccccc2oc1=O`, “inactive”. In the case of `CCC/C(=N\NC(=O)c1ccco1)c1ccc(Cl)s1`, the result was inactive.

`O=C(Nc1nccs1)c1ccc(Br)cc1`: the compound was classed as inactive. As for `C/C(=C\C(=O)c1ccc(Br)cc1)NNC(=O)c1ccccc1`, the compound was classed as inactive. Then `COc1cc(C=O)ccc1OCCCCOc1ccccc1[N+](=O)[O-]`, with “inactive”; and `CCOC(=O)c1cc(-c2c(Cl)cccc2Cl)no1`, with “inactive”. Then `c1ccc(Cn2c(SCCN3CCOCC3)nnc2-c2cccnc2)cc1`, with “inactive”. Under `O=C(O)CCCCCN1C(=O)CSC1=S` stands “inactive”. Take `COc1ccc(CN=C2NN=C(c3ccc(Cl)cc3)CS2)cc1`: the result was inactive. Under `O=C(O)c1ccc(CN2C(=O)CSC2=S)cc1` stands “inactive”; under `O=C1NC(Cc2c[nH]c3ccccc23)C(=O)N1CCOc1ccccc1` (stereo not given), “inactive”. Under `CCOc1ccc(/C=N/OCC(=O)Nc2ccc3c(c2)OCO3)cc1` stands “inactive”; under `COc1cccc(OCC(=O)NNC(=O)c2cccs2)c1`, “inactive”. In the case of `CCC(=O)N/N=C/c1ccc(-c2ccc(Cl)cc2)o1`, the outcome was inactive.

With `Cc1ccc(CO/N=C/c2c(O)cc(C)oc2=O)cc1`, the call was inactive. Take `Cc1ccc(NC(=O)C2COc3ccccc3O2)nc1` (stereo not given): the compound was classed as inactive.

Turning to `O=C1NC(=S)S/C1=C\c1ccc(SCc2ccco2)o1`, the outcome was inactive. Regarding `O=C(C/C=N\OCc1ccc([N+](=O)[O-])cc1)Nc1ccccc1`, the compound was classed as inactive. For the compound `C/C(=N\Nc1nc2ccccc2[nH]1)c1ccc(N2CCOCC2)cc1`, the result was inactive. Under `CCCc1cc(=O)n2[nH]c(C)c(-c3ccccc3)c2n1` stands “inactive”; under `CC(C)[C@H](NC(=O)c1ccc(Br)cc1)C(=O)NC1CCCCC1`, “inactive”. Under `O=C(c1cc([N+](=O)[O-])cc([N+](=O)[O-])c1)N(Cc1nnc(-c2ccccc2Cl)o1)C1CC1` stands “inactive”.

`CC(=O)N1CCN(C(=O)CC2OC(=O)c3ccccc32)CC1` (stereo not given): the compound was called inactive. Then `Cc1c(Cl)cccc1-c1ccc(CNCc2ccccn2)o1`, with “inactive”; and `Cc1ccsc1C(=O)OCC(=O)NCCC1=CCCCC1`, with “inactive”; and `COCCn1c(C)cc(C(=O)COC(=O)c2ccc(Br)o2)c1C`, with “inactive”.

Take `COc1cc(/C=C2/C(=O)NN(c3cccc(F)c3)C2=O)ccc1OC(=O)c1ccco1`: the compound was classed as inactive. Then `CC(C)(C)OC(=O)N/N=C\c1ccc([N+](=O)[O-])s1`, with “inactive”; and `O=C(Nc1ccc(Cl)c(Cl)c1)O/N=C/c1ccncc1`, with “inactive”; and `CCCCN(C/C=C/c1ccccc1OC)Cc1ccccc1`, with “inactive”.

Regarding `CCCOC(=O)c1ccc(NC(=O)c2ccc(Br)o2)cc1`, the call was inactive. For `COc1ccc(-c2nc(C=O)cs2)cc1`, the result was inactive.

Take `Cc1cccc(NC(=O)COc2ccc(Br)cc2)n1`: the outcome was inactive. Under `COc1cccc(NC(=O)c2cc3ccccc3oc2=O)c1` stands “inactive”. Then `Cc1ccc(C(=O)c2cncc(Br)c2)cc1`, with “inactive”; and `CC(=O)Oc1ccc(/C=C2\N=C(C3CCCCC3)OC2=O)cc1`, with “inactive”.

Take `CCCCOc1ccc(-c2nnn(C(C)C(=O)OCC)n2)cc1` (stereo not given): the compound was called inactive. Under `Clc1ccc(N=c2ssnc2Cl)nc1` stands “inactive”. Under `Cc1ccccc1N1CCN(Cc2ccc([N+](=O)[O-])o2)CC1` stands “inactive”; under `COc1ccccc1N1CCN(C(=O)c2ccc([N+](=O)[O-])s2)CC1`, “inactive”; under `O=C(c1ccc([N+](=O)[O-])s1)N1CCN(c2cccc(Cl)c2)CC1`, “inactive”.

On to `O=[N+]([O-])c1ccc(CN2CCN(c3ccccc3Cl)CC2)o1`, for which the result was inactive. Under `CCOC(=O)COc1ccc2c(=O)c(-c3ccccc3OC)coc2c1` stands “inactive”. Under `COc1ccc(OCCOC(=O)CCS(=O)(=O)c2ccc(C)cc2)cc1` stands “inactive”. With `C=CCN(CC=C)CC(=O)Nc1ccc(S(N)(=O)=O)cc1`, the compound was called inactive. For the compound `O=C1N/C(=N\c2ccccn2)SC1Cc1ccc(Cl)cc1` (stereo not given), the outcome was inactive.

With `COc1ccc(OCCSc2nnc(Cc3cccc4ccccc34)n2N)cc1`, the result was inactive. Under `CC1=CC2=NC(=O)/C(=C\c3ccc(OC(=O)c4ccco4)cc3)C(=N)N2O1` stands “inactive”; under `Cn1[nH]c(-c2ccccc2)c(/C=N/O)c1=O`, “inactive”. Take `CS/C(Nc1cc(Cl)ccc1Cl)=C(/C#N)C(=O)c1ccco1`: the compound was classed as inactive.

Consider `COc1ccc(N2C(=O)C(F)(F)C2c2cccc(F)c2)cc1` (stereo not given), for which the compound was classed as inactive. In the case of `O=C(NN=C(Cc1ccccc1)Cc1ccccc1)c1ccncc1`, the call was inactive.

For `O=C(N/N=C/C=C/c1ccccc1)c1ccncc1`, the call was inactive. For `O=C(CN1CCN(c2ccccc2)CC1)Nc1nnc(-c2ccccc2)s1`, the call was inactive.

In the case of `Cc1ccc(C(=O)COC(=O)c2cccs2)cc1`, the call was inactive. As to `CCCCCn1nnc2c(=O)oc3ccccc3c21`, the compound was classed as inactive. Under `CCOc1ccc(NCC(=O)c2ccc(C)cc2)cc1` stands “inactive”. Under `CCc1ccc(C2=C/C(=C/c3cccnc3)C(=O)O2)cc1` stands “inactive”; under `O=C(NN=C1C2CC3CC1CC(Cl)(C3)C2)c1cccs1`, “inactive”; under `CC(C)(C)c1ccc(NC(=O)COc2ccc(-n3ccnc3)cc2)cc1`, “inactive”.

Turning to `Cn1c(-c2cccc([N+](=O)[O-])c2)cnc1NCc1cccc(F)c1`, the compound was called inactive. Regarding `Cc1ccc(C)c(NC(=O)c2cc([N+](=O)[O-])cc([N+](=O)[O-])c2)c1`, the compound was called inactive. Consider `Cc1cc(Cl)ccc1OC(C)C(=O)Nc1ccc([N+](=O)[O-])cn1` (stereo not given), for which the compound was called inactive. As for `O=C(C/C=N\OCc1ccc([N+](=O)[O-])cc1)Nc1ccc(F)cc1F`, the compound was classed as inactive.

On to `Cc1cc(C)cc(OC(=O)CCN2C(=O)c3ccccc3C2=O)c1`, for which the call was inactive. Under `O=C1c2ccccc2C(=O)N1CCOc1ccc(F)cc1` stands “inactive”; under `O=c1oc2ccccc2c(Nc2ccccc2O)c1[N+](=O)[O-]`, “inactive”; under `CCOc1ccc(NC(=O)c2nnn(CC(=O)Nc3ccccc3OC)c2N)cc1`, “inactive”. For `O=C(c1cc2ccccc2o1)N1CCN(Cc2ccccc2)CC1`, the outcome was inactive. Under `C/C(=N\NC(=O)c1ccc([N+](=O)[O-])c(C)c1)c1ccccc1Cl` stands “inactive”.

As for `C/C(=N\NC(=O)c1ccccc1)c1nc2ccccc2n1C`, the result was inactive. Under `COc1cc(/C=N/N(C)C)ccc1OC(=O)c1cccs1` stands “inactive”; under `Cc1cc(Cl)cc(C)c1OCCCCn1ccnc1`, “inactive”. As for `Clc1ccc(SCCCCn2ccnc2)cc1`, the call was inactive. Turning to `Cc1ccc(CCC(=O)Nc2ccccc2F)s1`, the result was inactive. For `O=C(COC(=O)c1ccccc1)NCc1cccs1`, the call was inactive. Take `O=C(CCc1ccc(Oc2cc([N+](=O)[O-])cc([N+](=O)[O-])c2)cc1)N1CCCCC1`: the result was inactive. In the case of `CSc1nn(-c2ccc(C(=O)OCC(=O)NC(=O)NC(C)C)cc2)c(=S)s1`, the call was inactive. Under `CCN1C(=O)CC(N2CCC(c3nc4ccccc4[nH]3)CC2)C1=O` (stereo not given) stands “inactive”; under `CC(NCCCOc1cccc2ccccc12)c1ccccc1` (stereo not given), “inactive”. With `O=C(COC(=O)c1ccccc1)NC12CC3CC(CC(C3)C1)C2`, the outcome was inactive.

In the case of `CCOC(=O)C1CSC(CC(=O)Nc2ccc(Cl)c(Cl)c2)C(=O)N1` (stereo not given), the result was inactive. Then `O=C(C/C=N\OCc1ccc([N+](=O)[O-])cc1)Nc1ccc(Cl)cc1`, with “inactive”.

On to `NC(=O)c1ccc(-c2ccc(Br)cc2)o1`, for which the result was inactive. As to `O=C(Nc1cccnc1)c1ccc(-c2ccc(Cl)cc2)o1`, the call was inactive.

Consider `CCOc1ccc(C(=O)Nc2ccc(N3CCN(C)CC3)cc2)cc1Br`, for which the outcome was inactive.

Regarding `O=C(Nc1nccs1)c1ccc(-c2ccc(Cl)cc2)o1`, the outcome was inactive. Consider `O=C(CN1CCC(Cc2ccccc2)CC1)NC(=O)NC1CCCCC1`, for which the call was inactive.

For `Cc1ccc2[nH]c3c(c2c1)CCCC3NCCO` (stereo not given), the compound was called inactive. Under `Cc1ccc(-c2nnc(-c3ccccc3)o2)cc1` stands “inactive”. With `c1ccc(-c2n[nH]c(-c3ccccn3)n2)nc1`, the outcome was inactive. Turning to `CCOC(=O)N1CCC(NC(=O)C2CCN(c3nc(-c4ccc(OC)cc4)no3)CC2)CC1`, the outcome was inactive. Under `COc1cccc(OC(=O)c2cc3ccccc3oc2=O)c1` stands “inactive”. In the case of `CCOC(=O)Cn1cc(C#N)c2cccc(CC)c21`, the call was inactive. Then `Cc1ccc(S(=O)(=O)NCC(=O)OCCOc2cccc(Cl)c2)cc1`, with “inactive”.

The record behind these values is PubChem BioAssay AID492998 (Southern Research Specialized Biocontainment Screening …, 2010).
